DAX1 inh-1 = inhibits human nuclear receptor DAX1 | hit rate 0.99% among 340,000 | P51843 | HEK293 Gal4-DAX1 luciferase reporter, luminescence | inhibition, % at 6.75 µM;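 active = inhibition above the mean over all tested compounds plus 3 SD, cut at about 4.2% in these data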;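 also: 0% = DAX1-transfected cells with DMSO and 100% = empty-vector control cells with DMSO; inhibition shows as a rise in luminescence from relieved DAX1 repression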
hcDAF12 agonist = H. contortus DAF-12 activation, primary screen | HEK293 hcDAF-12 lit1-tk-luc reporter, luminescence; 0% DMSO, 100% Δ7-dafachronic acid | activation, % at 6.8 µM | hit rate 1.4% among 370,000 | AID 652067;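 active = activation above the mean of all tested compounds plus 3 SD, cut at about 5.5% in these data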;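 also: 100% = response to 3 µM Δ7-dafachronic acid high control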
hgDAF12 agonist = hgDAF-12 agonism, primary luciferase screen; HEK293 GAL4-hgDAF12 UAS-luciferase reporter, agonist luminescence; normalized to butyrate control; activation, % at 6.8 µM; hit rate 1.8% among 370,000;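 active = activation above a cutoff set at the mean of all screened compounds plus 3 SD, cut at about 10% in these data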;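 also: 0% = DMSO wells and 100% = sodium butyrate wells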
DAX1 inh-2 = blocks DAX1 repression of SF-1 activated StAR promoter. inhibition, % at 6.8 µM. HEK293T StAR-luciferase reporter, SF-1/DAX-1 repression relief. hit rate 1.1% among 370,000;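 active = inhibition above the mean over all tested compounds plus 3 SD, cut at about 3.6% in these data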;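 also: 0% = DAX-1 cells with DMSO and 100% = cells lacking DAX-1 with DMSO; higher inhibition means more luminescence from relief of DAX-1 repression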
ssDAF-12 act = S. stercoralis DAF-12 activation, primary screen | HEK293 ssDAF-12/GRIP1 lit1-tk-luc reporter, luminescence; % of 3 µM dafachronic acid response | activation, % at 6.8 µM | hit rate 1% among 370,000;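 active = activation above the mean over all tested compounds plus 3 SD, cut at about 0.9% in these data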;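 also: 0% = DMSO-only wells and 100% = 3 µM delta7-dafachronic acid wells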
AHR act = activates the human aryl hydrocarbon receptor | P35869 | AHR-responsive luciferase reporter cells, luminescence | activation, % at 5 µM | hit rate 2.5% among 320,000 | AID 2796; in the data active = activation above about 47%;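 also: 0% = vehicle wells and 100% = reference agonist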
AHR act confirm = human AHR activation, confirmation; human cells, AHR-responsive luciferase reporter, luminescence; activation, % at 9 µM; shares compounds with AHR act; hit rate 87% among 2,300; in the data active = activation above about 49%;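 also: HepG2 hepatoma cells carrying a DRE-driven firefly luciferase reporter; 0% = vehicle wells and 100% = reference agonist wells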
PXR act counter = PXR activation, counter-screen for AHR activators; AID 434939; cell-based PXR reporter, luciferase luminescence; activation, % at 11.6 µM; shares compounds with AHR act; hit rate 88% among 2,300; in the data active = activation above about 11%;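 also: human hepatoma DPX-2 cells expressing full-length human PXR; 0% = DMSO and 100% = reference agonist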
Target sequence (O75469 whole entry, looked up): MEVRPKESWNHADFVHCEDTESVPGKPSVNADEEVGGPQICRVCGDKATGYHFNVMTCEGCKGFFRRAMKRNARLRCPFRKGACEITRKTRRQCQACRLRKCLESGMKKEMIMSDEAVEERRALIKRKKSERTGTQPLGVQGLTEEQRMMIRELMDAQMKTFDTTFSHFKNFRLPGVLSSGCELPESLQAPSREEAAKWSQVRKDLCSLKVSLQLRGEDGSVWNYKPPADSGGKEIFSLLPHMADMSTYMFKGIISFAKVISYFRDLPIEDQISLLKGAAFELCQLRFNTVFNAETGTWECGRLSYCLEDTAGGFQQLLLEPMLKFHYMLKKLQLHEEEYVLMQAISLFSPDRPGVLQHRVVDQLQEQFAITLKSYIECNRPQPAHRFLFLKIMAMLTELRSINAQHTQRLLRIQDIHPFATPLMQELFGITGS
* = called active by the depositor; nt = not tested or not shown. The list is not random: actives were taken first. Their share in the collection is about 5.7%.

SMILES	DAX1 inh-1	hcDAF12 agonist	hgDAF12 agonist	DAX1 inh-2	ssDAF-12 act	AHR act	AHR act confirm	PXR act counter
O=C(Nc1ccc(Cl)cc1)c1cccc(NC2=NC3CS(=O)(=O)CC3S2)c1 (stereo unspecified)	1	-1	-2	0	-1	182*	117*	19*
c1ccc(OCc2nnc(SCc3nc4ccccc4[nH]3)n2-c2ccccc2)cc1	nt	-1	-1	-1	-2	nt	nt	nt
CC1(C)CC(=O)C2=C(C1)NC1=C(C(=O)c3ccccc31)C2c1cc([N+](=O)[O-])ccc1O (stereo unspecified)	4	-2	-2	0	-1	2	nt	nt
Cc1ccc(S(=O)(=O)N2CCC(C(=O)OC(C)C(=O)NC3CCCCC3C)CC2)cc1 (stereo unspecified)	0	0	1	-1	-1	4	nt	nt
OCCC#Cc1c(-c2ccsc2)sc2ccccc12	1	0	-1	0	-1	86*	62*	13*
CC(C)/C=N/Nc1nc(-c2ccc(Br)cc2)cs1	1	0	2	1	-1	141*	16	18*
COc1cc(NC(=O)C2CCCC2)c(OC)cc1Cl	0	1	1	0	-1	7	nt	nt
CC(C)(C)NC(=O)NC(=O)CN1CCN(c2cccc(Cl)c2)CC1	3	-3	-3	-2	-2	-1	nt	nt
Cc1cccc2nc(-c3ccccc3)c(-c3ccc(CN4CCC(n5cc(-c6ccccc6)[nH]c5=O)CC4)cc3)nc12	nt	-2	-4	-1	-1	nt	nt	nt
ONC(=Nc1ccc(Cl)cc1)c1ccc(Cl)cc1	0	5	5	0	0	117*	115*	12*
CCc1noc(C)c1C(=O)Nc1nc2c(C)cc(C)cc2s1	-1	-3	-3	-2	-2	-9	nt	nt
O=C1C=C(c2ccc(-c3ccccc3)c(F)c2)C[C@@H](c2ccc3c(c2)OCO3)C1	2	-1	-2	0	-1	3	nt	nt
O=C(COc1ccc(Br)cc1)N1CCc2ccccc21	2	1	7	2	-2	-2	nt	nt
S=c1[nH]c(-c2ccccc2)cn1/N=C/c1ccncc1	-1	2	3	0	-1	88*	135*	8
C=CCn1c(NC(=O)c2ccc(C)cc2)nc2ccccc21	1	4	7	1	0	99*	93*	29*
CCOn1c(=O)c(-c2ccccc2)[n+]([O-])c2ccccc21	1	-1	-3	0	-1	3	nt	nt
N#Cc1ccc(C(=O)Nc2cc(S(=O)(=O)Nc3ccc(Cl)cc3)ccc2N2CCCCC2)cc1	-1	0	2	0	0	105*	58*	119*
COc1ccc(Br)cc1-c1noc(-c2ccccc2F)n1	-1	0	-2	0	-1	9	nt	nt
CC1CN(c2nc(-c3ccc(Br)cc3)nnc2-c2ccccc2)CC(C)N1 (stereo unspecified)	-1	1	4	0	0	87*	47*	21*
O=C(N/N=C/c1c[nH]c2ccccc12)c1cc(Cl)ccc1O	2	3	5	0	1.6*	148*	113*	5
CC(=O)c1cccc(NC(=O)c2ccoc2C)c1	0	-1	-3	0	-1	7	nt	nt
CC1CCN(C(=O)c2cc(-c3ccco3)on2)CC1	0	4	8	1	0	97*	128*	31*
CCN(CC)S(=O)(=O)c1cccc(C(=O)OCC(=O)Nc2ccc3c(c2)c2ccccc2n3CC)c1	-1	1	-3	0	0	83*	80*	33*
O=C(N[C@H](Cc1ccccc1)C(=O)NCc1ccco1)[C@H]1O[C@@H](n2ccc(=O)[nH]c2=O)[C@H](O)[C@@H]1O	nt	0	0	0	-1	nt	nt	nt
C#CCOCCOCCOCCNc1nc(N2CCN(C(=O)Cn3cc(CC(C)O)nn3)CC2)nc(N2CCN(C(=O)[C@H](C)n3cc(CCC(=O)O)nn3)CC2)n1 (stereo partly specified)	0	0	1	1	0	nt	nt	nt
SMILES	DAX1 inh-1	hcDAF12 agonist	hgDAF12 agonist	DAX1 inh-2	ssDAF-12 act	AHR act	AHR act confirm	PXR act counter
C/C(=N\Nc1nc2ccccc2nc1C)c1ccccc1O	1	-1	-1	0	-1	29	nt	nt
CCOc1ccc(NC(=O)c2cnc3scc(C)n3c2=O)cc1	-1	-1	2	2	-1	90*	129*	22*
O=C1c2ccccc2C(=O)N1CCCCN(C(=O)c1ccc([N+](=O)[O-])cc1)c1ccc(Cl)cc1	-2	-1	0	-1	0	90*	90*	214*
N/C(=N\OC(=O)c1ccccc1[N+](=O)[O-])c1cccnc1	0	5	4	0	0	138*	76*	29*
Cn1c2ccccc2c(=O)c2cc(C#Cc3ccccn3)ccc21	1	2	2	1	0	96*	115*	28*
CC1SC(c2ccc(F)cc2)N(CCc2ccccc2)C1=O (stereo unspecified)	-1	0	4	0	0	9	nt	nt
Cc1ccc2c(c1)C(c1ccncc1)=NNC(c1ccccc1)=N2	0	0	1	1	-1	0	nt	nt
COc1cccc(NC(=O)CN(C)C(=O)CNC(=O)c2ccc3ccccc3c2)c1	2	1	2	1	-1	3	nt	nt
CCn1c(C)csc1=NC(=O)c1ccccc1O	0	6.3*	10	1	0	93*	95*	15*
CON/C=C(\C=Nc1ccc(C(F)(F)F)cc1)c1ncc(C(F)(F)F)cc1Cl	2	0	1	-1	-2	108*	103*	31*
Cc1sc(NC(=O)C2CSC3(C)CCC(=O)N23)nc1-c1ccc(F)cc1 (stereo unspecified)	1	5	-3	-2	0	151*	101*	151*
COc1ccc(-c2cc(=O)c3ccccc3[nH]2)cc1	3	0	1	1	-1	38	nt	nt
O=C(O)CCCNC(=O)c1ccc(NC(=O)Cc2ccc(Cl)cc2)cc1	-1	-1	-2	1	-2	0	nt	nt
Clc1ccc(-c2nnc(-c3ccccc3)c(N3CCSCC3)n2)cc1	0	-1	2	1	0	15	nt	nt
O=[N+]([O-])c1ccc2nc(-c3cccnc3)[nH]c2c1	1	0	8	0	-1	18	nt	nt
O=C(NCCc1ccccc1)c1cccc(Br)c1	1	1	6	1	0	0	nt	nt
O=C(NC(=S)Nc1ccc(CN2CCOCC2)cc1)c1ccc(-c2cccc(Cl)c2)o1	3	-1	-3	-1	-1	90*	67*	20*
Cc1[nH]c2ccccc2c1C(=O)CCl	-1	-1	-4	-1	-1	nt	nt	nt
Cc1occc1C(=O)N/N=C/c1c[nH]c2ccccc12	4	nt	nt	nt	nt	123*	112*	23*

Screens deposited in PubChem BioAssay by The Scripps Research Institute Molecular Screening Center.
